The entries come from a sample that favours the strongest signals as a whole.
Tests used:
Experiment in all cases: glycan array binding signal (z-score within array); higher = stronger binding
Settings in all cases: glycan notation: IUPAC condensed, linker removed
[1] = molecular target: Fuc(a1-2)Gal(b1-3)GalNAc(b1-4)[Neu5Ac(a2-3)]Gal(b1-4)Glc
How it was run: (§1)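 Glycan array binding is given as a within-array Z-score, which can be read as non-binding when negative. The arrays, 3228 of them, came from the Consortium for Functional Glycomics database and were retained only where the protein sequence was available. Z-scores were averaged across arrays of the same protein sequence at different concentrations or buffers and across linkers.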

[2] = molecular target: Fuc(a1-2)Gal(b1-4)GlcNAc(b1-3)Gal(b1-4)GlcNAc(b1-3)Gal(b1-4)GlcNAc
How it was run: as §1

[3] = molecular target: Fuc(a1-2)Gal(b1-4)[Fuc(a1-3)]GlcNAc(b1-3)[Neu5Ac(a2-6)Gal(b1-4)GlcNAc(b1-6)]Gal(b1-4)Glc
How it was run: as §1

Fuc(a1-2)Gal6S(b1-4)Glc = molecular target: Fuc(a1-2)Gal6S(b1-4)Glc
How it was run: as §1

[4] = molecular target: Fuc(a1-2)Gal6S(b1-4)Glc6S
How it was run: as §1

[5] = molecular target: Fuc(a1-2)[Gal(a1-3)]Gal(b1-4)GlcNAc(b1-2)Man(a1-3)[Fuc(a1-2)[Gal(a1-3)]Gal(b1-4)GlcNAc(b1-2)Man(a1-6)]Man(b1-4)GlcNAc(b1-4)GlcNAc
How it was run: as §1

[6] = molecular target: Fuc(a1-2)[Gal(a1-3)]Gal(b1-4)GlcNAc(b1-2)Man(a1-3)[Fuc(a1-2)[Gal(a1-3)]Gal(b1-4)GlcNAc(b1-2)Man(a1-6)]Man(b1-4)GlcNAc(b1-4)[Fuc(a1-6)]GlcNAc
How it was run: as §1

[7] = molecular target: Fuc(a1-2)[GalNAc(a1-3)]Gal(b1-3)GlcNAc
How it was run: as §1

[8] = molecular target: Fuc(a1-3)[Gal(b1-4)]GlcNAc(b1-6)GalNAc
How it was run: as §1

Gal(a1-3)Gal = molecular target: Gal(a1-3)Gal
How it was run: as §1

[9] = molecular target: Gal(a1-3)[Gal(a1-4)]Gal(b1-4)GlcNAc
How it was run: as §1

Gal(b1-3)GalNAc = molecular target: Gal(b1-3)GalNAc
How it was run: as §1

[10] = molecular target: Gal(b1-3)GlcNAc(b1-6)GalNAc
How it was run: as §1

[11] = molecular target: Gal(b1-3)GlcNAc(b1-6)[Gal(b1-3)]GalNAc
How it was run: as §1

[12] = molecular target: Gal(b1-3)[GlcNAc(b1-6)]GalNAc
How it was run: as §1

[13] = molecular target: Gal(b1-3)[Neu5Ac(a2-6)]GalNAc
How it was run: as §1

[14] = molecular target: Gal(b1-4)GlcNAc(b1-2)Man(a1-6)[Man(a1-3)]Man(b1-4)GlcNAc(b1-4)GlcNAc
How it was run: as §1

[15] = molecular target: Gal(b1-4)GlcNAc(b1-2)[Gal(b1-4)GlcNAc(b1-4)]Man(a1-3)[GlcNAc(b1-4)][Gal(b1-4)GlcNAc(b1-2)Man(a1-6)]Man(b1-4)GlcNAc(b1-4)GlcNAc
How it was run: as §1

[16] = molecular target: Gal(b1-4)GlcNAc(b1-2)[Gal(b1-4)GlcNAc(b1-6)]Man(a1-6)[GlcNAc(b1-4)][Gal(b1-4)GlcNAc(b1-2)Man(a1-3)]Man(b1-4)GlcNAc(b1-4)GlcNAc
How it was run: as §1

[17] = molecular target: Gal(b1-4)GlcNAc(b1-3)Gal(b1-4)GlcNAc(b1-2)Man(a1-3)[Gal(b1-4)GlcNAc(b1-3)Gal(b1-4)GlcNAc(b1-2)Man(a1-6)]Man(b1-4)GlcNAc(b1-4)GlcNAc
How it was run: as §1

[18] = molecular target: Gal(b1-4)GlcNAc(b1-3)Gal(b1-4)GlcNAc(b1-6)[Gal(b1-3)]GalNAc
How it was run: as §1

[19] = molecular target: Gal(b1-4)GlcNAc(b1-6)[Gal(b1-3)]GalNAc
How it was run: as §1

Gal3S(b1-3)GlcNAc = molecular target: Gal3S(b1-3)GlcNAc
How it was run: as §1

GlcA(b1-3)Gal = molecular target: GlcA(b1-3)Gal
How it was run: as §1

[20] = molecular target: GlcNAc(b1-2)[GlcNAc(b1-4)]Man(a1-3)[GlcNAc(b1-4)][GlcNAc(b1-2)[GlcNAc(b1-6)]Man(a1-6)]Man(b1-4)GlcNAc(b1-4)[Fuc(a1-6)]GlcNAc
How it was run: as §1

[21] = molecular target: GlcNAc(b1-3)Gal(b1-4)GlcNAc(b1-6)[Gal(b1-3)]GalNAc
How it was run: as §1

[22] = molecular target: GlcNAc(b1-6)Gal(b1-4)GlcNAc
How it was run: as §1

Kdn(a2-3)Gal(b1-3)GalNAc = molecular target: Kdn(a2-3)Gal(b1-3)GalNAc
How it was run: as §1

[23] = molecular target: Neu5Ac(a2-3)Gal(b1-3)GalNAc6S
How it was run: as §1

[24] = molecular target: Neu5Ac(a2-3)Gal(b1-4)GlcNAc(b1-3)Gal(b1-4)GlcNAc(b1-6)[Gal(b1-3)]GalNAc
How it was run: as §1

[25] = molecular target: Neu5Ac(a2-3)Gal(b1-4)GlcNAc(b1-6)[Gal(b1-3)]GalNAc
How it was run: as §1

[26] = molecular target: Neu5Ac(a2-3)Gal(b1-4)[Fuc(a1-3)]GlcNAc(b1-3)Gal(b1-4)GlcNAc
How it was run: as §1

[27] = molecular target: Neu5Ac(a2-6)Gal(b1-4)GlcNAc(b1-2)[Neu5Ac(a2-6)Gal(b1-4)GlcNAc(b1-4)]Man(a1-3)[GlcNAc(b1-4)][Neu5Ac(a2-6)Gal(b1-4)GlcNAc(b1-2)[Neu5Ac(a2-6)Gal(b1-4)GlcNAc(b1-6)]Man(a1-6)]Man(b1-4)GlcNAc(b1-4)GlcNAc
How it was run: as §1

[28] = molecular target: Neu5Ac(a2-6)Gal(b1-4)GlcNAc(b1-3)Gal(b1-4)GlcNAc(b1-3)Gal(b1-4)GlcNAc
How it was run: as §1

[29] = molecular target: Neu5Ac(a2-6)Gal(b1-4)GlcNAc(b1-3)Gal(b1-4)GlcNAc(b1-6)[Gal(b1-3)]GalNAc
How it was run: as §1

[30] = molecular target: Neu5Ac(a2-6)Gal(b1-4)GlcNAc(b1-6)[Gal(b1-3)]GalNAc
How it was run: as §1

[31] = molecular target: Neu5Ac(a2-6)GalNAc(b1-4)GlcNAc
How it was run: as §1

[32] = molecular target: Neu5Ac(a2-8)Neu5Ac(a2-8)Neu5Ac(a2-3)[GalNAc(b1-4)]Gal(b1-4)Glc
How it was run: as §1

[33] = molecular target: Neu5Gc(b2-6)Gal(b1-4)GlcNAc
How it was run: as §1

B1: Fm1D (Escherichia coli) (protein)
chain: FSCNVDGGSSIGAGTTSVYVNLDPVIQPGQNLVVDLSQHISCWNDYGGWYDTDHINLVQGSAFAGSLQSYKGSLYWNNVTYPFPLTTNTNVLDIGDKTPMPLPLKLYITPVGAAGGVVIKAGEVIARIHMYKIATLGSGNPRNFTWNIISNNSVVMPTHHHHHH
**Q.** Which results are given for B1?
**A.** glycan array binding signal (z-score) [1]: -0.146; glycan array binding signal (z-score) [2]: -0.144; glycan array binding signal (z-score) [3]: -0.143; glycan array binding signal (z-score) (Fuc(a1-2)Gal6S(b1-4)Glc): -0.149; glycan array binding signal (z-score) [4]: -0.14; glycan array binding signal (z-score) [5]: -0.142; glycan array binding signal (z-score) [6]: -0.143; glycan array binding signal (z-score) [7]: -0.146; glycan array binding signal (z-score) [8]: -0.139; glycan array binding signal (z-score) (Gal(a1-3)Gal): -0.142; glycan array binding signal (z-score) [9]: -0.125; glycan array binding signal (z-score) (Gal(b1-3)GalNAc): 2.2; glycan array binding signal (z-score) [10]: -0.12; glycan array binding signal (z-score) [11]: 3.7; glycan array binding signal (z-score) [12]: 4.94; glycan array binding signal (z-score) [13]: 3.04; glycan array binding signal (z-score) [14]: -0.144; glycan array binding signal (z-score) [15]: -0.147; glycan array binding signal (z-score) [16]: -0.151; glycan array binding signal (z-score) [17]: -0.138; glycan array binding signal (z-score) [18]: 3.82; glycan array binding signal (z-score) [19]: 10.7; glycan array binding signal (z-score) (Gal3S(b1-3)GlcNAc): -0.132; glycan array binding signal (z-score) (GlcA(b1-3)Gal): -0.143; glycan array binding signal (z-score) [20]: -0.144; glycan array binding signal (z-score) [21]: 4.57; glycan array binding signal (z-score) [22]: -0.134; glycan array binding signal (z-score) (Kdn(a2-3)Gal(b1-3)GalNAc): -0.14; glycan array binding signal (z-score) [23]: -0.141; glycan array binding signal (z-score) [24]: 1.11; glycan array binding signal (z-score) [25]: 5.29; glycan array binding signal (z-score) [26]: -0.14; glycan array binding signal (z-score) [27]: -0.142; glycan array binding signal (z-score) [28]: -0.146; glycan array binding signal (z-score) [29]: 11.5; glycan array binding signal (z-score) [30]: 3.09; glycan array binding signal (z-score) [31]: -0.144; glycan array binding signal (z-score) [32]: -0.152; glycan array binding signal (z-score) [33]: -0.143

Source: the supplement of paper PMC8728848
